The record followed here is PubChem BioAssay AID652095 (National Center for Advancing Translational Sciences (NCATS), 2013).

Molecules are shown by their SMILES. The source made the active and inactive calls.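 The calls were made as follows: active = glucocerebrosidase enzyme activity raised in patient cells of every tested mutation; inactive = no rise in glucocerebrosidase activity for any mutation.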

The assay deals with Lysosomal acid glucosylceramidase (Homo sapiens) (UniProt P04062). Kind of assay: Extended Characterization of Activators of N370S glucocerebrosidase as a Potential Chaperone Treatment of Gaucher Disease: Quantification of GCase activity. The note with it: Gaucher patient macrophages, GCase 4MU fluorescence. From the text: Glucocerebrosidase (GCase) catalyzes the hydrolysis of beta-glucocerebroside to glucose and ceramide in lysosomes. Mutations in the glucocerebrosidase gene result in Gaucher disease, an autosomal recessive lysosomal storage disorder. Many of the mutations encountered in patients with Gaucher disease are missense alterations that may cause misfolding, decreased stability and/or mistrafficking of this lysosomal protein. […] These inhibitors include iminosugar analogs and other inhibitors that were discovered as part of previous work. However, the enhancement of enzyme activity by the chaperone action of an enzyme inhibitor must be balanced against the direct inhibition of the enzyme. […] In this extended characterization of our probe, we have further characterized the activity of ML198 in patient-derived cellular models of Gaucher disease. In Gaucher-derived macrophages from 17 patients, with 4 separate mutation, we quantified GCase activity using a fluorescence read-out. NIH Chemical Genomics Center [NCGC] NIH Molecular Libraries Probe Production Centers Network [MLPCN] […]
Chain of Lysosomal acid glucosylceramidase (Homo sapiens) (P04062 40-536 N409S): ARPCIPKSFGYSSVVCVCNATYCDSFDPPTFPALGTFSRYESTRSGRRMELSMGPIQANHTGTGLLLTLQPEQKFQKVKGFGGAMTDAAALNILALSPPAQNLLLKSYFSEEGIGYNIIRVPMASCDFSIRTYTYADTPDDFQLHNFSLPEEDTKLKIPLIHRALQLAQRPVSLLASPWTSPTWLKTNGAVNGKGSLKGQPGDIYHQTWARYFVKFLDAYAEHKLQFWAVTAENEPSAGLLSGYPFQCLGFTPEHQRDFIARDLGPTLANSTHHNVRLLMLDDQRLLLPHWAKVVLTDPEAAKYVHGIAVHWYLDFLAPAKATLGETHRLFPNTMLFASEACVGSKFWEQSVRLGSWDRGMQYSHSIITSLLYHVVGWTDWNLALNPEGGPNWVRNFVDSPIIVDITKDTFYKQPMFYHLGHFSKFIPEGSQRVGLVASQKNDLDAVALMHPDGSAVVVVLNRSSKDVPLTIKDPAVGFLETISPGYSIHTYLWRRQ
Treated cells were cultured in black 96-well plates. After adding 100 µl assay buffer (200 mM sodium acetate (pH4), 5 mM 4MU-betaGlu and protease inhibitor cocktail (Sigma), cells were incubated for 1 hr at 37 degrees C. The reaction was halted using a stop solution (1 M NaOH and 1 M Glycine) and fluorescence measured.
`C#Cc1ccc(NC(=O)c2cnn3c(C)cc(C)nc23)cc1`: the outcome is “active; increased”.
